The supplement of paper PMC8728848
About 410 targets per protein were measured; listed, in parts, are those with the strongest signals and a random draw of the rest.

Legend:
Test in all cases: glycan array binding signal (z-score within array); higher = stronger binding
Settings in all cases: glycan notation: IUPAC condensed, linker removed; mutation: N288D, K313I
[1] = biological target: GlcNAc(b1-2)Man(a1-3)[GlcNAc(b1-4)][GlcNAc(b1-2)Man(a1-6)]Man(b1-4)GlcNAc(b1-4)[Fuc(a1-6)]GlcNAc
How it was run: (§1)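 The Consortium for Functional Glycomics database supplied 3228 glycan arrays, of which those lacking an available protein sequence were dropped. The binding signal, a within-array Z-score, was averaged across arrays of the same protein sequence and across linkers. Negative scores can be read as non-binding.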

[2] = biological target: GlcNAc(b1-2)[GlcNAc(b1-4)]Man(a1-3)[GlcNAc(b1-2)Man(a1-6)]Man(b1-4)GlcNAc(b1-4)GlcNAc
How it was run: as §1

[3] = biological target: GlcNAc(b1-2)[GlcNAc(b1-4)]Man(a1-3)[GlcNAc(b1-4)][GlcNAc(b1-2)[GlcNAc(b1-6)]Man(a1-6)]Man(b1-4)GlcNAc(b1-4)[Fuc(a1-6)]GlcNAc
How it was run: as §1

[4] = biological target: GlcNAc(b1-2)[GlcNAc(b1-6)]Man(a1-6)[GlcNAc(b1-2)Man(a1-3)]Man(b1-4)GlcNAc(b1-4)GlcNAc
How it was run: as §1

[5] = biological target: GlcNAc(b1-2)[GlcNAc(b1-6)]Man(a1-6)[GlcNAc(b1-4)][GlcNAc(b1-2)Man(a1-3)]Man(b1-4)GlcNAc(b1-4)GlcNAc
How it was run: as §1

[6] = biological target: GlcNAc(b1-3)Gal(b1-4)GlcNAc
How it was run: as §1

[7] = biological target: GlcNAc(b1-3)Gal(b1-4)GlcNAc(b1-2)[GlcNAc(b1-3)Gal(b1-4)GlcNAc(b1-6)]Man(a1-6)[GlcNAc(b1-3)Gal(b1-4)GlcNAc(b1-2)Man(a1-3)]Man(b1-4)GlcNAc(b1-4)GlcNAc
How it was run: as §1

[8] = biological target: GlcNAc(b1-3)Gal(b1-4)GlcNAc(b1-3)Gal(b1-4)GlcNAc(b1-2)[GlcNAc(b1-3)Gal(b1-4)GlcNAc(b1-3)Gal(b1-4)GlcNAc(b1-6)]Man(a1-6)[GlcNAc(b1-3)Gal(b1-4)GlcNAc(b1-3)Gal(b1-4)GlcNAc(b1-2)Man(a1-3)]Man(b1-4)GlcNAc(b1-4)[Fuc(a1-6)]GlcNAc
How it was run: as §1

[9] = biological target: GlcNAc(b1-3)Gal(b1-4)GlcNAc(b1-3)Gal(b1-4)GlcNAc(b1-3)Gal(b1-4)GlcNAc(b1-2)[GlcNAc(b1-3)Gal(b1-4)GlcNAc(b1-3)Gal(b1-4)GlcNAc(b1-3)Gal(b1-4)GlcNAc(b1-6)]Man(a1-6)[GlcNAc(b1-3)Gal(b1-4)GlcNAc(b1-3)Gal(b1-4)GlcNAc(b1-3)Gal(b1-4)GlcNAc(b1-2)Man(a1-3)]Man(b1-4)GlcNAc(b1-4)[Fuc(a1-6)]GlcNAc
How it was run: as §1

[10] = biological target: GlcNAc(b1-3)Gal(b1-4)GlcNAc(b1-3)Gal(b1-4)GlcNAc(b1-3)Gal(b1-4)GlcNAc(b1-3)Gal(b1-4)GlcNAc(b1-2)Man(a1-3)[GlcNAc(b1-3)Gal(b1-4)GlcNAc(b1-3)Gal(b1-4)GlcNAc(b1-3)Gal(b1-4)GlcNAc(b1-3)Gal(b1-4)GlcNAc(b1-2)Man(a1-6)]Man(b1-4)GlcNAc(b1-4)[Fuc(a1-6)]GlcNAc
How it was run: as §1

[11] = biological target: GlcNAc(b1-3)Gal(b1-4)GlcNAc(b1-6)[GlcNAc(b1-3)]Gal(b1-4)GlcNAc
How it was run: as §1

GlcNAc(b1-3)GalNAc = biological target: GlcNAc(b1-3)GalNAc
How it was run: as §1

[12] = biological target: GlcNAc(b1-3)[GlcNAc(b1-6)]Gal(b1-4)GlcNAc
How it was run: as §1

Kdn(a2-3)Gal(b1-3)GlcNAc = biological target: Kdn(a2-3)Gal(b1-3)GlcNAc
How it was run: as §1

[13] = biological target: Neu5Ac(a2-3)Gal(b1-3)GlcNAc(b1-6)GalNAc
How it was run: as §1

[14] = biological target: Neu5Ac(a2-3)Gal(b1-3)[Fuc(a1-4)]GlcNAc(b1-3)Gal(b1-3)[Fuc(a1-4)]GlcNAc
How it was run: as §1

[15] = biological target: Neu5Ac(a2-3)Gal(b1-3)[Neu5Ac(a2-6)]GlcNAc(b1-3)[Fuc(a1-3)[Gal(b1-4)]GlcNAc(b1-6)]Gal(b1-4)Glc
How it was run: as §1

[16] = biological target: Neu5Ac(a2-3)Gal(b1-4)GlcNAc(b1-6)GalNAc
How it was run: as §1

[17] = biological target: Neu5Ac(a2-3)Gal(b1-4)GlcNAc6S
How it was run: as §1

[18] = biological target: Neu5Ac(a2-3)Gal(b1-4)[Fuc(a1-3)]GlcNAc(b1-2)Man
How it was run: as §1

[19] = biological target: Neu5Ac(a2-3)Gal(b1-4)[Fuc(a1-3)]GlcNAc(b1-3)Gal
How it was run: as §1

[20] = biological target: Neu5Ac(a2-3)Gal(b1-4)[Fuc(a1-3)]GlcNAc(b1-3)GalNAc
How it was run: as §1

[21] = biological target: Neu5Ac(a2-6)Gal(b1-4)GlcNAc(b1-2)Man(a1-6)[GlcNAc(b1-2)Man(a1-3)]Man(b1-4)GlcNAc(b1-4)GlcNAc
How it was run: as §1

[22] = biological target: Neu5Ac(a2-6)Gal(b1-4)GlcNAc(b1-2)Man(a1-6)[Man(a1-3)]Man(b1-4)GlcNAc(b1-4)GlcNAc
How it was run: as §1

[23] = biological target: Neu5Ac(a2-6)Gal(b1-4)GlcNAc(b1-3)Gal(b1-4)GlcNAc(b1-6)[Gal(b1-3)]GalNAc
How it was run: as §1

[24] = biological target: Neu5Ac(a2-6)Gal(b1-4)GlcNAc(b1-6)GalNAc
How it was run: as §1

[25] = biological target: Neu5Ac(a2-8)Neu5Ac(a2-8)Neu5Ac(a2-8)Neu5Ac(a2-3)[GalNAc(b1-4)]Gal(b1-4)Glc
How it was run: as §1

Neu5Ac(b2-6)GalNAc = biological target: Neu5Ac(b2-6)GalNAc
How it was run: as §1

[26] = biological target: Neu5Ac9Ac(a2-3)Gal(b1-4)GlcNAc
How it was run: as §1

B1: Langerin (Homo sapiens), Q9UJ71 (protein)
chain: STLNAQIPELKSDLEKASALNTKIRALQGSLENMSKLLKRQNDILQVVSQGWKYFKGNFYYFSLIPKTWYSAEQFCVSRNSHLTSVTSESEQEFLYKTAGGLIYWIGLTKAGMEGDWSWVDDTPFNKVQSARFWIPGEPNDAGNNEHCGNIKAPSLQAWNDAPCDITFLFICKRPYVPSEP
[1]
  glycan array binding signal (z-score): 1.18
[2]
  glycan array binding signal (z-score): 0.028
[3]
  glycan array binding signal (z-score): 1.91
[4]
  glycan array binding signal (z-score): -0.239
[5]
  glycan array binding signal (z-score): 0.046
[6]
  glycan array binding signal (z-score): 1.72
[7]
  glycan array binding signal (z-score): 2.14
[8]
  glycan array binding signal (z-score): 16.7
[9]
  glycan array binding signal (z-score): 0.284
[10]
  glycan array binding signal (z-score): 2.34
[11]
  glycan array binding signal (z-score): 5.4
GlcNAc(b1-3)GalNAc
  glycan array binding signal (z-score): -0.205
[12]
  glycan array binding signal (z-score): 4.87
Kdn(a2-3)Gal(b1-3)GlcNAc
  glycan array binding signal (z-score): -0.115
[13]
  glycan array binding signal (z-score): -0.092
[14]
  glycan array binding signal (z-score): -0.088
[15]
  glycan array binding signal (z-score): -0.298
[16]
  glycan array binding signal (z-score): -0.165
[17]
  glycan array binding signal (z-score): -0.294
[18]
  glycan array binding signal (z-score): -0.159
[19]
  glycan array binding signal (z-score): -0.338
[20]
  glycan array binding signal (z-score): 0.034
[21]
  glycan array binding signal (z-score): -0.278
[22]
  glycan array binding signal (z-score): -0.187
[23]
  glycan array binding signal (z-score): -0.179
[24]
  glycan array binding signal (z-score): 0.078
[25]
  glycan array binding signal (z-score): -0.254
Neu5Ac(b2-6)GalNAc
  glycan array binding signal (z-score): -0.196
[26]
  glycan array binding signal (z-score): -0.434
